# Screening data from PubChem.
# Pf apPOL block: Pf-apPOL DNA polymerase inhibition; Recombinant Pf-apPOL, molecular beacon fluorescence, 1.5 h; inhibition, % at 10 µM; AID 1794808; hit rate 0.25% among 210,000
# mHTT-CaM PPI inh: disrupts binding of mutant huntingtin to calmodulin; AlphaScreen His-mHTT/GST-CaM binding, luminescence; hit rate 3.6% among 190,000; inhibition, % at 15 µM; AID 1671202;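 note: 0% = both proteins with DMSO and 100% = one protein alone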
# The depositor's hits bear a star; i = inactive; / = not tested or not shown; ! = a repeat was not active. Only some compounds are listed: those with a hit (about 3.6% of all), similar ones and a draw of the others. Cut-off read from the data, not from the text of the source: active = inhibition above about 50%; inactive = the rest.
SMILES,Pf apPOL block,mHTT-CaM PPI inh
C=CCOc1ccc(/C=C2/C(=O)ON=C2C)cc1OC,-3.8,87.0*
COc1ccc2c(c1)OC(=Cc1ccc(O)c(OC)c1)C2=O,-4.6,40.0
CCN1C(=O)C(C)(C(=O)Nc2ccc(OC)c(OC)c2)Oc2cccnc21 (configuration not stated),2.0,27.1
O=C(NCc1cccc(Cl)c1)c1cc2n(n1)CCCN(Cc1ccccc1)C2=O,0.7,-6.7
CC1CCC2(O)C(C)(C)C3CCC2(C)C1C3 (configuration not stated),-14.8,/
CCCC(=O)Nc1c(-c2cccc(F)c2)nc2cc(C)ccn12,-0.5,11.3
COCCN1CCC(N2CCCN(C(=O)c3ccc(C(F)(F)F)cc3)CC2)C1=O (configuration not stated),1.9,-1.0
Cc1ccc(NC(=O)Cn2c(C)nc3c(c2=O)CCN(Cc2ccccc2)C3)cc1,5.4,4.9
COC(=O)Oc1ccc2c(=O)c(-c3ccccc3OC)coc2c1,1.8,50.0*
OC(COC12CC3CC(CC(C3)C1)C2)CN1CCN(c2ccccc2)CC1 (configuration not stated),5.8,11.9
CC1=NN(c2cc(Cl)cc(Cl)c2)C(=O)/C1=C/c1cccn1-c1ccc(S(N)(=O)=O)cc1,-4.5,52.0*
Cn1nc(C(=O)NCc2ccc(F)cc2)c2c1CCN(C(=O)c1ccc(F)cc1)C2,-3.5,-6.3
O=C(NCc1ccco1)C1CC(=O)N(c2ccc(Br)cc2)C1 (configuration not stated),-4.1,2.2
Cc1ccc(-c2csc(/C(C#N)=C/c3ccc(O)cc3)n2)cc1,-4.6,32.1
CC1=CC(=NS(=O)(=O)c2cccc([N+](=O)[O-])c2)C=CC1=O,-7.1,84.0*
Cc1ccc(NC2=C(N3CCOCC3)C(=O)c3ccccc3C2=O)cc1,3.6,46.5
C=CCN1C(=O)/C(=C/c2ccc(O)cc2)SC1=Nc1ccccc1,-3.5,78.0*
CC(=O)Nc1ccc(C(=O)Nc2ccccc2C)cc1,-8.4,5.8
O=[N+]([O-])c1cc2c(cc1CNc1ccc3cn[nH]c3c1)OCO2,-1.4,45.2
CCN1C(=O)C(CC(=O)NCc2ccccn2)Sc2ncccc21 (configuration not stated),-3.6,-5.4
O=C(Nc1ccccc1NC(=O)c1ccccc1)c1ccccc1,-18.7,-5.2
C=CCc1ccccc1OCC(O)CN1CCN(c2ccccc2OC)CC1 (configuration not stated),-7.9,42.9
Cc1ccc2oc(-c3cc(N)ccc3O)nc2c1,-10.0,34.5
O=C(O)C1CSC(c2ccc([N+](=O)[O-])s2)N1 (configuration not stated),-2.3,56.0*
COc1cccc(CN2CCc3nc(Nc4ccc5c(c4)OCCO5)ncc3C2)c1OC,1.4,44.1
SMILES,Pf apPOL block,mHTT-CaM PPI inh
Cc1cc(C)c(C2=NC(c3ccccc3)(c3ccccc3)c3ccccc3N2)c(=O)[nH]1,-7.6,32.0
COc1ccc(NC(=O)[C@@H]2CC=C[C@@H]3CCN(Cc4ccc(Cl)c(Cl)c4)C(=O)[C@@H]32)cc1,-6.4,96.2*
COc1cc(C=CC(=O)c2c(-c3ccccc3)c3cc(Cl)ccc3[nH]c2=O)cc(OC)c1OC,1.4,100.2*
Cn1c(=O)c2c(ncn2CC(=O)N/N=C/c2ccco2)n(C)c1=O,/,i
CCOc1ccc(-n2c(SC(CC)C(=O)N(CC)CC)nc3n[nH]c(C)c3c2=N)cc1 (configuration not stated),-2.7,52.0*
N#CC1=C(N)OC(C2CC2)=C(n2cnc([N+](=O)[O-])n2)C1c1ccccc1 (configuration not stated),-5.0,17.0
Cc1ccc(O)c(C=Nc2ccc(Br)c3cccnc23)c1,-4.1,101.0*
Cc1ccc([N+](=O)[O-])cc1NC(=O)c1cnccn1,2.1,2.8
O=C1OC(c2cccc(Br)c2)=N/C1=C/c1ccc([N+](=O)[O-])cc1,-14.5,-6.0
Cc1nc(N2CCc3ccccc32)c2onc(-c3ccccc3)c2n1,-2.2,-7.4
O=C(NCCCNC(=O)c1cncc(Br)c1)c1cncc(Br)c1,2.7,-3.0
COc1cccc(CNc2ccc(F)c(Cl)c2)c1OC,4.7,26.3
COCCCNC(=O)C1CCN(Cc2cc3ccccc3n2Cc2cccc(F)c2)CC1,4.1,51.0*
Cc1ccc(C)c(C2=NN(C(=O)CN3CCOCC3)C(c3ccccc3F)C2)c1 (configuration not stated),-2.1,62.2*
CSc1nnc2c(n1)OC(c1ccncc1)Nc1ccc(Br)cc1-2 (configuration not stated),-4.7,54.0*
Cc1cc(C2CCCN2C(=O)Nc2ccccc2F)on1 (configuration not stated),3.3,0.6
Cc1ccc(CNC(=O)N2CCc3c(c(-c4nc(-c5ccccc5)no4)nn3C)C2)cc1,-2.3,4.0
CCC(C)NC(=O)C1c2ccccc2C(=O)N1CCc1ccc(OC)c(OC)c1 (configuration not stated),-6.0,3.0
O=[N+]([O-])c1cc(C(F)(F)F)ccc1N1CCc2ccccc21,0.8,95.0*
CC(Oc1ccc(Cl)cc1Cl)C(=O)O/N=C(\N)c1cccnc1 (configuration not stated),-2.7,i
Cc1cccc(NC(=O)COc2ccc(Br)cc2)n1,-1.1,-19.8
Cc1ccc(S(=O)(=O)N2CCCC(C)(C(=O)NCc3ccccc3)C2)cc1C (configuration not stated),-5.0,-0.2
O=C(c1ccccc1)N1CCCC(c2ccnc(Nc3cccc(F)c3)n2)C1 (configuration not stated),-3.9,71.5*
Cc1ccc([N+](=O)[O-])c(C2=N/C(=C/c3ccc(Cl)cc3)C(=O)O2)c1,-11.7,8.0
Cn1nc(-c2nc(C3CC3)no2)c2c1CCN(C(=O)c1cccnc1)C2,-5.9,6.2
SMILES,Pf apPOL block,mHTT-CaM PPI inh
CN1C(=O)c2ccccc2C(C(=O)Nc2ccc(F)cc2Cl)C1c1ccc(F)cc1 (configuration not stated),-5.6,-2.0
COc1ccccc1C(=O)N1CCC(CCOc2ccccc2F)CC1,-0.9,52.3*
O=C(CSc1nnc(NC(=O)c2ccc(Cl)cc2)s1)NC1CC1,7.6,-2.7
Cc1ccc(CNC(=O)c2cnn3c(C)c(Cc4cccc(Cl)c4)c(C)nc23)cc1,-5.4,4.0
CCCCC[C@H](C)N1C[C@@H](COCc2ccccc2)Oc2cc(N3CCC[C@H]3C(N)=O)ccc2S1(=O)=O,-8.2,69.4*
CCOc1ccc(N=c2scc(-c3ccc(S(=O)(=O)N4CCCC4)cc3)n2CC)cc1,-3.4,4.0
Cc1ccc(C2=NN(C(=O)CN(C)C(=O)C3CC3)C(c3ccccc3)C2)cc1C (configuration not stated),-2.8,27.3
O=C(Cc1ccc([N+](=O)[O-])cc1)NCc1ccc2[nH]c3c(c2c1)CCCC3,27.8,30.7
c1ccc(C2=NC(c3ccccc3)(c3ccccc3)c3ccccc3N2)cc1,/,61.2*
Cn1cccc1-c1cc2n(n1)CCCN2C(=O)CCC(=O)N1CCc2ccccc2C1,-0.8,54.4*
CCC(CC)C(=O)N1CCc2c(c(C(=O)NCc3ccccc3)nn2C)C1,-4.0,51.0*
CC1C2(C)OC(=N)C(C#N)(C(c3cccnc3)O2)C1(C#N)C#N (configuration not stated),-5.8,2.0
Cc1ccsc1C(=O)N1CCCN(C2CCN(Cc3ccc(F)cc3)C2=O)CC1 (configuration not stated),8.3,64.1*
O=C(Nc1ccc(F)c(Cl)c1)c1cc([N+](=O)[O-])nn1Cc1ccccc1,-6.9,92.0*
Cc1ccc(C(=O)Nc2ccc3ncnc(N4CCCCC4)c3c2)c(C)c1,-1.8,15.1
CCSc1ccc(Cc2nnc(NC(=O)c3cccs3)o2)cc1,-221.3,56.6*
